Consider 13 compounds from PubChem BioAssay (EPA / NIEHS).

Several values for one entry are separate records, joined by “and”; a condition that tells them apart may be missing. Equal values may be shown once. Some structures have more than one record in an assay (separate samples or runs), and their calls can disagree. Activity calls are given as the source filed them. Rule for the calls: active = hit-call score of the fitted dose curve at least 0.9, where 1 is the maximum; inactive = score below 0.9.

One experiment is described as follows: CCTE_Mundy_HCI_Cortical_Synap_Neur_Matur_NeuriteSpotCountPerNeuriteLength: CCTE's Synaptogenesis and Neurite Maturation Assay in rat cortical cells for Neurite Spot Count per Neurite Length, Mundy Lab (AID 2284210). The essentials: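 Primary rat cortical neurons, compound exposure DIV 7–12, 288.33 h endpoint. Hoechst, anti-MAP2 and anti-synaptophysin labelling; neurite-associated puncta per neurite length scored by automated imaging relative to DMSO controls.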
With `O=S1OCC2C(CO1)C1(Cl)C(Cl)=C(Cl)C2(Cl)C1(Cl)Cl` (stereo not drawn), the AC50 (as a rule, the concentration giving half of the maximal activity seen) was 22.4 µM (active).

Turning to `CC[C@H](C)[C@H]1O[C@]2(C=C[C@@H]1C)C[C@@H]1C[C@@H](C/C=C(\C)[C@@H](O[C@H]3C[C@H](OC)[C@@H](O[C@H]4C[C@H](OC)[C@@H](O)[C@H](C)O4)[C@H](C)O3)[C@@H](C)/C=C/C=C3\CO[C@@H]4[C@H](O)C(C)=C[C@@H](C(=O)O1)[C@]34O)O2` (tested in a mixture with another compound), the AC50 was 2.51 µM (active).

`O=S(=O)(O)C(F)(F)C(F)(F)C(F)(F)C(F)(F)C(F)(F)C(F)(F)C(F)(F)C(F)(F)F`: the outcome was inactive.

In the case of `COP(=S)(OC)Oc1ccc([N+](=O)[O-])cc1`, the compound was classed as inactive.

As to `CCC(C)(C)C(=O)OC1=C(c2ccc(Cl)cc2Cl)C(=O)OC12CCCCC2`, the result was inactive.

For the compound `O=C(O)C(F)(F)C(F)(F)C(F)(F)C(F)(F)C(F)(F)C(F)(F)C(F)(F)F`, the compound was called inactive.

Regarding `CC(C)N(C(=O)COc1nnc(C(F)(F)F)s1)c1ccc(F)cc1`, the compound was called inactive.

With `CC1(c2ccc(Oc3ccccc3)cc2)OC(=O)N(Nc2ccccc2)C1=O` (stereo not drawn), the AC50 was 37.6 µM (active).

Regarding `O=C(O)COc1ccc(Cl)cc1Cl`, the result was inactive.

Regarding `COP(=O)(OC)OC=C(Cl)Cl`, the compound was classed as inactive.

For `CC1(C)C(C=C(Cl)Cl)C1C(=O)OC(C#N)c1ccc(F)c(Oc2ccccc2)c1` (stereo not drawn), the AC50 is 82.7 µM (active) and the call was inactive.

Consider `CNC(=O)CSP(=S)(OC)OC`, for which the compound was called inactive.

Consider `O=[N+]([O-])/N=C1\NCCN1Cc1ccc(Cl)nc1`, for which the compound was called inactive.

The next experiment is described as follows: CCTE_Mundy_HCI_Cortical_Synap_Neur_Matur_BPCount: CCTE's Synaptogenesis and Neurite Maturation Assay in rat cortical cells for Branch Point Count, Mundy Lab (AID 2284211). In a few lines: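 Rat primary cortical cultures, AraC added DIV 5; chemicals dosed DIV 7 through DIV 12. Fixed cells stained for MAP2, synaptophysin and Hoechst; neurite branch points counted by automated high-content imaging, fitted relative to DMSO.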
For the compound `O=S1OCC2C(CO1)C1(Cl)C(Cl)=C(Cl)C2(Cl)C1(Cl)Cl` (stereo not drawn), the AC50 was 15 µM (active).

As to `CC[C@H](C)[C@H]1O[C@]2(C=C[C@@H]1C)C[C@@H]1C[C@@H](C/C=C(\C)[C@@H](O[C@H]3C[C@H](OC)[C@@H](O[C@H]4C[C@H](OC)[C@@H](O)[C@H](C)O4)[C@H](C)O3)[C@@H](C)/C=C/C=C3\CO[C@@H]4[C@H](O)C(C)=C[C@@H](C(=O)O1)[C@]34O)O2` (tested in a mixture with another compound), the AC50 is 0.896 µM (active).

For `O=S(=O)(O)C(F)(F)C(F)(F)C(F)(F)C(F)(F)C(F)(F)C(F)(F)C(F)(F)C(F)(F)F`, the compound was called inactive.

With `COP(=S)(OC)Oc1ccc([N+](=O)[O-])cc1`, the call was inactive.

On to `CCC(C)(C)C(=O)OC1=C(c2ccc(Cl)cc2Cl)C(=O)OC12CCCCC2`, for which the call was inactive.

As for `O=C(O)C(F)(F)C(F)(F)C(F)(F)C(F)(F)C(F)(F)C(F)(F)C(F)(F)F`, the call was inactive.

`CC(C)N(C(=O)COc1nnc(C(F)(F)F)s1)c1ccc(F)cc1`: the call was inactive.

Regarding `CC1(c2ccc(Oc3ccccc3)cc2)OC(=O)N(Nc2ccccc2)C1=O` (stereo not drawn), the AC50 was 20.2 µM (active).

`COP(=O)(OC)OC=C(Cl)Cl`: the AC50 is 49 µM (active) and the compound was classed as inactive.

As for `CC1(C)C(C=C(Cl)Cl)C1C(=O)OC(C#N)c1ccc(F)c(Oc2ccccc2)c1` (stereo not drawn), the AC50 is 49.9 µM (active) and 15 µM (active).

As for `CNC(=O)CSP(=S)(OC)OC`, the AC50 was 50 µM (active) and the compound was classed as inactive.

`O=[N+]([O-])/N=C1\NCCN1Cc1ccc(Cl)nc1`: the compound was classed as inactive.
